4 compounds from PubChem BioAssay (EPA / NIEHS) can be followed below.

“And” between values parts separate entries of the source, which are not always exact repeats. Equal entries are not always repeated. Records with an inconclusive call do not appear. Some structures have more than one record in an assay (separate samples or runs), and their calls can disagree. The source made the active and inactive calls. Rule for the calls, unless noted: active = hit-call score of the fitted dose curve at least 0.9, where 1 is the maximum; inactive = score below 0.9.

Assay [1] concerns the target Paired box protein Pax-6 (Homo sapiens) (UniProt P26367). As to the kind of experiment: ATG_Pax6_CIS: Attagene CIS-FACTORIAL HepG2 Assay for human Paired Box 6 (PAX6) (AID 2282956). The settings on record: HepG2 CIS-FACTORIAL PAX6 reporter transcription, RNA readout; actives raise or lower the signal. The method in brief:
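Fluorescent RT-PCR products separated by capillary electrophoresis report PAX6-linked promoter mRNA in HepG2 cells 24 h post-dose. Curves fitted bidirectionally, DMSO as negative control.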

The nature of assay [2]: ATG_PXRE_CIS: Attagene CIS-FACTORIAL HepG2 Assay for human Pregnane X Receptor Element (PXRE) (AID 2282957). The note with it: HepG2 Attagene CIS-FACTORIAL PXRE reporter, mRNA; actives raise or lower the signal. In short, it runs like this:
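Reporter transcripts under endogenous PXR-responsive cis-regulation quantified from total RNA of transfected HepG2 cells 24 h post-dosing, via RT-PCR with fluorescent primer extension and capillary electrophoresis. Gain or loss of signal fitted against DMSO baseline.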

A short description of assay [3]: ATG_PPRE_CIS: Attagene CIS-FACTORIAL HepG2 Assay for human Peroxisome Proliferator-activated Response Element (PPRE) (AID 2282958). The settings on record: HepG2 PPRE cis-element reporter, Attagene transcription factor profiling; actives raise or lower the signal. The method in brief:
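PPRE activity in HepG2: transient cis-reporter transfection, 24 h compound incubation, reporter mRNA by RT-PCR and CE fluorescence; gain/loss fitted against DMSO.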

A short description of assay [4]: ATG_RORE_CIS: Attagene CIS-FACTORIAL HepG2 Assay for human RAR-related Orphan Receptor Element (RORE) (AID 2282959). The settings on record: HepG2 Attagene cis-factorial RORE reporter, mRNA; actives raise or lower the signal. In short, it runs like this: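 A 24-hour exposure of transfected HepG2 hepatoma cells precedes RNA isolation and reporter RT-PCR. Labeled products are digested with HpaI and resolved by capillary electrophoresis, with gain or loss of signal scored relative to DMSO.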

Assay [5] in a line: ATG_Sox_CIS: Attagene CIS-FACTORIAL HepG2 Assay for human SRY-box transcription factor (SOX) (AID 2282960). The settings on record: HepG2 Attagene cis-factorial SOX reporter, mRNA; actives raise or lower the signal. In short, it runs like this:
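HepG2, cis reporter units, 24 h exposure. Reporter mRNA: RT-PCR → FAM labelling → HpaI → CE fluorescence. Bidirectional fit vs DMSO.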

In assay [6] the target is Transcription factor Sp1 (Homo sapiens) (UniProt P08047). As to the kind of experiment: ATG_Sp1_CIS: Attagene CIS-FACTORIAL HepG2 Assay for human Specificity Protein 1 (Sp1) (AID 2282961). The note with it: HepG2 Sp1 cis-reporter transcription, actives raise or lower the signal. In short, it runs like this: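 Liver-derived HepG2 cells, cis-element reporter library, 24 h treatment; RNA isolated, cDNA amplified with reporter-specific primers, FAM-labeled fragments sized on capillary analyzer. DMSO baseline, bidirectional curve fit.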

Assay [7] can be described thus: ATG_SREBP_CIS: Attagene CIS-FACTORIAL HepG2 Assay for human Sterol Regulatory Element Binding (SREBP) (AID 2282962). The note with it: HepG2 Attagene cis-factorial SREBP reporter, mRNA; actives raise or lower the signal. The method in brief:
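Endogenous factor activity is measured in HepG2 through multiplexed reporter units under cis-element control. Following a 24 h incubation, reporter transcripts are reverse-transcribed, PCR-amplified and sized by capillary electrophoresis; activity is fitted in both directions relative to DMSO.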

In assay [8] the target is Signal transducer and activator of transcription 3 (Homo sapiens) (UniProt P40763). As to the kind of experiment: ATG_STAT3_CIS: Attagene CIS-FACTORIAL HepG2 Assay for human Signal Transducer and Activator of Transcription 3 (STAT3) (AID 2282963). The note with it: HepG2, Attagene cis-factorial STAT3 reporter transcription; actives raise or lower the signal. The method in brief: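 Fluorescence intensity of 6-FAM-labelled reporter fragments, separated by capillary electrophoresis after RT-PCR, gave the signal. Cells were HepG2 transfected with cis-element reporter units and treated 24 h; fitting was bidirectional relative to DMSO.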

A short description of assay [9]: ATG_TA_CIS: Attagene CIS-FACTORIAL HepG2 Assay for human TA Basal Promoter (AID 2282964). The note with it: HepG2 Attagene CIS-factorial TA basal promoter reporter; actives raise or lower the signal. The method in brief: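 Background internal-marker endpoint from a 52-component HepG2 cis-reporter panel. Cells treated 24 h; reporter transcripts quantified via RT-PCR and CE fluorescence against DMSO baseline.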

Assay [10] in a line: ATG_TCF_b_cat_CIS: Attagene CIS-FACTORIAL HepG2 Assay for human T-Cell-Factor with beta-catenin (TCF/b-cat) (AID 2282965). The settings on record: HepG2 TCF/beta-catenin cis-reporter transcription, actives raise or lower the signal. In short, it runs like this:
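Cells of the HepG2 line carry transiently transfected reporter units whose promoters respond to endogenous factors. Twenty-four hours post-dosing, reporter mRNA induction is measured by fluorescent RT-PCR and capillary electrophoresis, with DMSO as baseline.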

The nature of assay [11]: ATG_TAL_CIS: Attagene CIS-FACTORIAL HepG2 Assay for human TAL Basal Promoter (AID 2282966).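 Note: background control endpoint measuring basal TAL promoter reporter mRNA not a specific factor.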 The note with it: HepG2 Attagene cis-factorial TAL promoter reporter; actives raise or lower the signal. In short, it runs like this: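 Background-control endpoint: basal TAL promoter reporter transcripts in transiently transfected HepG2, measured 24 h after dosing. Read-out by RT-PCR with fluorescent primer extension and capillary electrophoresis; gain or loss of signal fitted relative to DMSO.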

Assay [12] is described as follows: ATG_TGFb_CIS: Attagene CIS-FACTORIAL HepG2 Assay for human Transforming Growth Factor (TGF) (AID 2282967). The settings on record: HepG2 Attagene CIS TGFb reporter, mRNA transcription; actives raise or lower the signal. The method in brief:
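Liver HepG2 line, cis-factorial reporter panel, 24 h dosing. Quantitation: RT-PCR products labeled with 6-FAM, cut with HpaI, resolved by capillary electrophoresis; DMSO-referenced bidirectional analysis.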

A short description of assay [13]: ATG_VDRE_CIS: Attagene CIS-FACTORIAL HepG2 Assay for human Vitamin D Receptor Element (VDRE) (AID 2282968). The settings on record: HepG2 VDRE cis-reporter transcription, actives raise or lower the signal. The method in brief: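 Compounds were applied for 24 h to HepG2 cells transfected with promoter-regulated reporter units. Total RNA was reverse-transcribed, and reporter amplicons were fluorescently labelled and sized by capillary electrophoresis.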

In assay [14] the target is Nuclear receptor subfamily 1 group I member 3 (Homo sapiens) (UniProt Q14994). The assay can be described thus: ATG_CAR_TRANS: Attagene TRANS-FACTORIAL HepG2 Assay for human Constitutive Androstane Receptor (CAR) (AID 2282969; active = hit-call score of the fitted dose curve at least 0.9, where 1 is the maximum;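 note: activators raise reporter mRNA above DMSO so AC50 marks induction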). The note with it: HepG2 Attagene TRANS-FACTORIAL CAR reporter. The method in brief:
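Transiently transfected HepG2, multiplex TRANS reporters (CAR-Gal4 chimera driving GAL4-UAS reporter). 24 h dosing. Readout: reporter transcript by RT-PCR + capillary electrophoresis, fluorescence intensity; positive direction vs DMSO.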

The target in assay [15] is Steroid hormone receptor ERR1 (Homo sapiens) (UniProt P11474). The assay can be described thus: ATG_ERRa_TRANS: Attagene TRANS-FACTORIAL HepG2 Assay for human Estrogen-Related Receptor alpha (ERRa) (AID 2282971; active = hit-call score of the fitted dose curve at least 0.9, where 1 is the maximum). The note with it: HepG2 Attagene TRANS reporter, ERRa transactivation. In short, it runs like this:
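Reporter transcripts from ERRa-Gal4 chimera activity measured in transiently transfected human HepG2 cells 24 hours after dosing, using RT-PCR with 6-FAM primer extension, HpaI digestion and capillary electrophoresis; DMSO is baseline.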

Assay [16] deals with X-box-binding protein 1 (Homo sapiens) (UniProt P17861). The assay can be described thus: ATG_Xbp1_CIS: Attagene CIS-FACTORIAL HepG2 Assay for human X-box Binding Protein 1 (XBP1) (AID 2282972). The settings on record: HepG2 XBP1 cis-element reporter, Attagene multiplex; actives raise or lower the signal. The method in brief: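 Multiplexed cis-reporter readout in transfected HepG2 liver cells. Exposure lasted 24 hours. Activity in either direction was fitted against DMSO as negative control and baseline.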

The nature of assay [17]: ATG_M_19_TRANS: Attagene TRANS-FACTORIAL HepG2 Assay for M19 Transcription Factor (Internal Marker) (AID 2282974; active = hit-call score of the fitted dose curve at least 0.9, where 1 is the maximum). The note with it: HepG2 Attagene TRANS-FACTORIAL M19 internal marker reporter. In short, it runs like this:
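Transfected HepG2 (GAL4-UAS MRTUs), 24 h compound, TriZol RNA, DNase-treated RT, reporter PCR, FAM label, HpaI digest, CE fluorescence; gain vs DMSO.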

The target in assay [18] is Estrogen-related receptor gamma (Homo sapiens) (UniProt P62508). As to the kind of experiment: ATG_ERRg_TRANS: Attagene TRANS-FACTORIAL HepG2 Assay for human Estrogen-Related Receptor gamma (ERRg) (AID 2282977; active = hit-call score of the fitted dose curve at least 0.9, where 1 is the maximum;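 note: hits increase reporter signal over DMSO so potencies reflect activators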). The note with it: HepG2 Attagene TRANS reporter, ERRg transactivation. In short, it runs like this:
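Exogenous NR-Gal4 chimera activity measured as reporter transcript induction after 24 h in transiently transfected HepG2 cells. RNA reverse-transcribed, PCR-amplified, 6-FAM-labelled and resolved by capillary electrophoresis; increase over DMSO baseline.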

The target in assay [19] is Estrogen receptor (Homo sapiens) (UniProt P03372). The assay can be described thus: ATG_ERa_TRANS: Attagene TRANS-FACTORIAL HepG2 Assay for human Estrogen Receptor alpha (ERa) (AID 2282970; active = hit-call score of the fitted dose curve at least 0.9, where 1 is the maximum). The note with it: HepG2 Attagene TRANS ERa GAL4 reporter, mRNA. In short, it runs like this: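 Reporter transcripts were measured 24 h after dosing by RT-PCR with fluorescent primer extension and capillary electrophoresis. The system is transiently transfected HepG2 expressing exogenous NR-Gal4 chimeras driving GAL4-UAS reporters; DMSO is the baseline.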

The nature of assay [20]: ATG_GAL4_TRANS: Attagene TRANS-FACTORIAL HepG2 Assay for GAL4 (Internal Marker) (AID 2282976; active = hit-call score of the fitted dose curve at least 0.9, where 1 is the maximum). The note with it: HepG2 Attagene TRANS GAL4 internal marker reporter. In short, it runs like this:
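In transfected human HepG2 liver cells dosed 24 h, GAL4 reporter mRNA serves as a baseline marker. Detection by RT-PCR with fluorescent capillary electrophoresis, activity fitted upward relative to DMSO.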

Signal transducer and activator of transcription 3 (Homo sapiens), sequence (P40763 whole entry, looked up, the tested form may be a part): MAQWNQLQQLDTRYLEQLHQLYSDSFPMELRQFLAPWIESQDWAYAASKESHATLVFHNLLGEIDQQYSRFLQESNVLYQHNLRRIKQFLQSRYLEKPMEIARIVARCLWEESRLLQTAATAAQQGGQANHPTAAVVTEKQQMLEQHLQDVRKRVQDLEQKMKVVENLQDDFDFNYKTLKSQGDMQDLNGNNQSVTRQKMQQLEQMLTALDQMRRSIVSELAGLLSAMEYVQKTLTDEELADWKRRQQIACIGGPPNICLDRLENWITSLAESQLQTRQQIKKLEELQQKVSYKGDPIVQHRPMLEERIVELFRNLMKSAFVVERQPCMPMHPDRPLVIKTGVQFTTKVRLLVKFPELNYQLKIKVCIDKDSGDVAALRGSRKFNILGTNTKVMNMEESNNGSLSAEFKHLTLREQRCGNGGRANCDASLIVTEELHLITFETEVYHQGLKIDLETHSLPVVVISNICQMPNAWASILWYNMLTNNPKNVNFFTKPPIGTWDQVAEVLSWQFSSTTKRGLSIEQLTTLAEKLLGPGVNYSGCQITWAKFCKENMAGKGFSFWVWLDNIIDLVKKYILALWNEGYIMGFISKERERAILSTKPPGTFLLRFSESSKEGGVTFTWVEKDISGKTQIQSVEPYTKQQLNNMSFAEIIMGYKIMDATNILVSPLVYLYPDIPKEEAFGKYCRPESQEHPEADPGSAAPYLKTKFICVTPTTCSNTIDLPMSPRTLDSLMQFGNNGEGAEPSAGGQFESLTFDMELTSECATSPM
X-box-binding protein 1 (Homo sapiens), sequence (P17861 whole entry, looked up): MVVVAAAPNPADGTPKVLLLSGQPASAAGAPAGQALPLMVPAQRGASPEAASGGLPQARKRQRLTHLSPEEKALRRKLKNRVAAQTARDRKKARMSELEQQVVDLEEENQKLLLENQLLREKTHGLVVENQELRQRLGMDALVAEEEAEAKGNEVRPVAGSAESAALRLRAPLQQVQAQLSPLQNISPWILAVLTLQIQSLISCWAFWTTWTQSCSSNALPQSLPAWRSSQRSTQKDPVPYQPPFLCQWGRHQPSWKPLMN
Paired box protein Pax-6 (Homo sapiens), sequence (P26367 whole entry, looked up): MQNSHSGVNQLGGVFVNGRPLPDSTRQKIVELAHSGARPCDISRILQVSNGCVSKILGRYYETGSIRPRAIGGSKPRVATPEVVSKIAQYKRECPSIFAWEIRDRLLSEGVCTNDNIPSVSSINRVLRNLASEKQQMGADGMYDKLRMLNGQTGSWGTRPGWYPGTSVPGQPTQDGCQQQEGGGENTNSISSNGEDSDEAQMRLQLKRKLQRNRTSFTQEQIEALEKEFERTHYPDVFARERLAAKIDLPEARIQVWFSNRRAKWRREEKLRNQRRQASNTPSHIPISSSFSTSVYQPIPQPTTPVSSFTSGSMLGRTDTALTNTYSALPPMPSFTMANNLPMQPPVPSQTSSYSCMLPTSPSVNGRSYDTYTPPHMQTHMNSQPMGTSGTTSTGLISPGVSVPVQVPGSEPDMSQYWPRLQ
Estrogen-related receptor gamma (Homo sapiens), sequence (P62508 whole entry, looked up, the tested form may be a part): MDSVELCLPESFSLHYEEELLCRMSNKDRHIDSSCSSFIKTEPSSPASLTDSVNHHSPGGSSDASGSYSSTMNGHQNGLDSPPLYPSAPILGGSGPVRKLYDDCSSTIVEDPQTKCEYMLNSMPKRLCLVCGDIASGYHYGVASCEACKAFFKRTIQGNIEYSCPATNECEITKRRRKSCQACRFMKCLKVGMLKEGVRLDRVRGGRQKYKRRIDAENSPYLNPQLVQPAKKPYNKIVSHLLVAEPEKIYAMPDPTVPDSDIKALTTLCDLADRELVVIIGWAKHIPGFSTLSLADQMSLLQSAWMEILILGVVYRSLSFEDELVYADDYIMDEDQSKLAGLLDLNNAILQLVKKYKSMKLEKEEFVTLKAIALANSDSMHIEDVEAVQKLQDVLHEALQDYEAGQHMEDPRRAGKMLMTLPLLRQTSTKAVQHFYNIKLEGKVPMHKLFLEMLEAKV
Nuclear receptor subfamily 1 group I member 3 (Homo sapiens), sequence (Q14994 whole entry, looked up, the tested form may be a part): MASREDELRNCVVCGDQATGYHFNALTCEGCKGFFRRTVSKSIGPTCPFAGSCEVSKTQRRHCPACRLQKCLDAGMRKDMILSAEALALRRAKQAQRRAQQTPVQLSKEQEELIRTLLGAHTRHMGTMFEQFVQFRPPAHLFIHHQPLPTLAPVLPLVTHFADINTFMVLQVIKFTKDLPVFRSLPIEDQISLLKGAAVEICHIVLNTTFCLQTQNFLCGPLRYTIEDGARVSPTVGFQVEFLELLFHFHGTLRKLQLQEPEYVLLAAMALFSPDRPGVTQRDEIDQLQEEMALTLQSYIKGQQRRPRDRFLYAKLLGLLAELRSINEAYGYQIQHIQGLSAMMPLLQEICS
Steroid hormone receptor ERR1 (Homo sapiens), sequence (P11474 whole entry, looked up, the tested form may be a part): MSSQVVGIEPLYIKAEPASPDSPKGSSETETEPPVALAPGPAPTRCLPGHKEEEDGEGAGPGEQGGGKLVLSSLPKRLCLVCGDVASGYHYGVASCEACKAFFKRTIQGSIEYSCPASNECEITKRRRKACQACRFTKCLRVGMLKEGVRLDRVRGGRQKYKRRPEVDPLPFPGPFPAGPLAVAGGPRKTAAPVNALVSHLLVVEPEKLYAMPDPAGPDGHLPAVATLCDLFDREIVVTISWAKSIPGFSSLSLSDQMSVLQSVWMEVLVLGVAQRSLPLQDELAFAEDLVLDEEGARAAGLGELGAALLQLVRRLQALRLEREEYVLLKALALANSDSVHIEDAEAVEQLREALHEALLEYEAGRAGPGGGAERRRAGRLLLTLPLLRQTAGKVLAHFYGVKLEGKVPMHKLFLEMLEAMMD
Transcription factor Sp1 (Homo sapiens), sequence (P08047 whole entry, looked up, the tested form may be a part): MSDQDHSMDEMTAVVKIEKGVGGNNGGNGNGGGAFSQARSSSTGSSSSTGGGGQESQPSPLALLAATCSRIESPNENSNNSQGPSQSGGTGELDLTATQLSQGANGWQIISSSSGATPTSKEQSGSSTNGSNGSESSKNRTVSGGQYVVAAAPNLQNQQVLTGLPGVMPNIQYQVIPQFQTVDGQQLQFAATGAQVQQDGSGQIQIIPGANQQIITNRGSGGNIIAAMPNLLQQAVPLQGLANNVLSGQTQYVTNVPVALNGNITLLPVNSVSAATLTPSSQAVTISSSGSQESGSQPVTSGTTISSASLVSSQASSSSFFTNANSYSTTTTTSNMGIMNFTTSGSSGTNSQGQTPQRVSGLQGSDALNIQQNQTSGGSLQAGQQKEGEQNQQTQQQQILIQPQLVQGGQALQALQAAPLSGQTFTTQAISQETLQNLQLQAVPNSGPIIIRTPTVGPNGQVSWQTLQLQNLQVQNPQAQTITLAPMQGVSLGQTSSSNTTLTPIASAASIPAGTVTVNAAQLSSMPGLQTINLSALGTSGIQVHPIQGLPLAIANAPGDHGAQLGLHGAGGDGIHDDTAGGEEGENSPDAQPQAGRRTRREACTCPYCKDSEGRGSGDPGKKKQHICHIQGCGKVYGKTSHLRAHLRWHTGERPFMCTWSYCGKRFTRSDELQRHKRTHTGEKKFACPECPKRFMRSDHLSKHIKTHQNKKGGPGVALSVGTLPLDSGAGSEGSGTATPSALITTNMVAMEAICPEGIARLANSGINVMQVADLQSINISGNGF
Estrogen receptor (Homo sapiens), sequence (P03372 whole entry, looked up, the tested form may be a part): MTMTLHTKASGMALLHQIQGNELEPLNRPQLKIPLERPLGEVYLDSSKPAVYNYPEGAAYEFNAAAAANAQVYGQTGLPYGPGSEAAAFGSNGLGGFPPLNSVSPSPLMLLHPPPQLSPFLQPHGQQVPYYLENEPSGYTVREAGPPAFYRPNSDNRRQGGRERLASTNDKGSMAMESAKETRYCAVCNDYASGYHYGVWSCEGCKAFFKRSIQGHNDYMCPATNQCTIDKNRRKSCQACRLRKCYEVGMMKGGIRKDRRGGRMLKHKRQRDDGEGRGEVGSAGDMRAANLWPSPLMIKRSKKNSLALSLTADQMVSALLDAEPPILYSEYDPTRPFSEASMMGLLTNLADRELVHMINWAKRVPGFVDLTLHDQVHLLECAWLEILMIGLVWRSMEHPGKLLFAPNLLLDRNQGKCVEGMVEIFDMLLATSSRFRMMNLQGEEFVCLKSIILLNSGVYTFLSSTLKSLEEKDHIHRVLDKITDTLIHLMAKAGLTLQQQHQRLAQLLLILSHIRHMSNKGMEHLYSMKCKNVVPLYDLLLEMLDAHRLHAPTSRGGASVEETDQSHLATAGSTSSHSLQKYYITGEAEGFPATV

For `CCNS(=O)(=O)C(F)(F)C(F)(F)C(F)(F)C(F)(F)C(F)(F)C(F)(F)C(F)(F)C(F)(F)F`, the AC50 in assay [1] was 96.5 µM (active); in [2], 3.71 µM (active) and 6.95 µM (active) and 12.9 µM (active); in assay [3], 146 µM (active) and 29.8 µM (active); in assay [5] it was 96.5 µM (active); in assay [7] it was 148 µM (active); in [10], 169 µM (active). The AC50 was 91.1 µM (active) and 44 µM (active) and 40.3 µM (active) in assay [12]; 67.3 µM (active) and 25.7 µM (active) in assay [13]; 73.3 µM (active) and 84.4 µM (active) and 31.5 µM (active) in assay [16]. In addition, the outcome in assay [1], in assay [3], in assay [4], in assay [5], in [6] and in assay [7] was inactive. In addition, the compound was called inactive in [8], in assay [9], in assay [10], in assay [11], in assay [13] and in assay [14]. The call in assay [15], in assay [17] and in [18] was inactive.

As to `OCCCBr`, the result in [1], in [2], in [3], in [4], in assay [5] and in assay [6] was inactive. Also, the result in assay [7], in assay [8], in assay [9], in [10], in assay [11] and in assay [12] was inactive. Further, the result in assay [13], in [19], in assay [15] and in assay [16] was inactive.

As for `CCCCCCCCn1sccc1=O`, the AC50 in assay [1] is 19.1 µM (active); in assay [2], 18.5 µM (active); in assay [5] it was 18.4 µM (active); in [6] it was 17 µM (active); in assay [7], 14.8 µM (active); in assay [10], 15.6 µM (active). Further, the AC50 was 16.7 µM (active) in [13], 16.9 µM (active) in assay [19] and 16.5 µM (active) in [16]. Further, the outcome in [3], in assay [4], in [8], in assay [9], in assay [11] and in [12] was inactive. The compound was classed as inactive in assay [17], in [20] and in assay [18].

As for `Cc1cc(N=Nc2ccccc2C)ccc1N`, the AC50 in [1] is 22.4 µM (active); in [2] it was 13.9 µM (active); in assay [3], 26.4 µM (active); in [4] it was 23 µM (active); in assay [9], 19 µM (active); in assay [13], 22.9 µM (active). In assay [16], the AC50 was 19.3 µM (active). The compound was called inactive in [5], in [6], in assay [7], in assay [8], in [10] and in assay [11]. Moreover, the compound was called inactive in assay [12], in [14], in assay [15], in assay [17] and in [18].
